# Experimental data taken from PubChem BioAssay.
# Records with an inconclusive call do not appear. Active and inactive are the calls of the source. Cut-off read from the data, not from the text of the source, unless noted: active = inhibition above about 30%; inactive = the rest.
# Tests used:
# [1] = reducers of endogenous Her2 protein level, primary screen, SKBR3 breast tumor cells, AlphaScreen, ATP viability (AID 461;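 active = Her2 level under about 52% in both replicate screens, with viability over 70% of control, limit read from the data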;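 for Her2 level: lower value means less Her2 protein in the cells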;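 for viability: percent of carrier control wells set as 100% viability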); conditions: 18-24 h, measured here: SKBR3 viability, ATP luminescence, at 10 µM
# [2] = target: Receptor tyrosine-protein kinase erbB-2 (Homo sapiens) (UniProt P04626); assay: as above; conditions: 18-24 h, at 10 µM, stronger effect = lower value
# Receptor tyrosine-protein kinase erbB-2 (Homo sapiens), sequence (P04626 whole entry, looked up): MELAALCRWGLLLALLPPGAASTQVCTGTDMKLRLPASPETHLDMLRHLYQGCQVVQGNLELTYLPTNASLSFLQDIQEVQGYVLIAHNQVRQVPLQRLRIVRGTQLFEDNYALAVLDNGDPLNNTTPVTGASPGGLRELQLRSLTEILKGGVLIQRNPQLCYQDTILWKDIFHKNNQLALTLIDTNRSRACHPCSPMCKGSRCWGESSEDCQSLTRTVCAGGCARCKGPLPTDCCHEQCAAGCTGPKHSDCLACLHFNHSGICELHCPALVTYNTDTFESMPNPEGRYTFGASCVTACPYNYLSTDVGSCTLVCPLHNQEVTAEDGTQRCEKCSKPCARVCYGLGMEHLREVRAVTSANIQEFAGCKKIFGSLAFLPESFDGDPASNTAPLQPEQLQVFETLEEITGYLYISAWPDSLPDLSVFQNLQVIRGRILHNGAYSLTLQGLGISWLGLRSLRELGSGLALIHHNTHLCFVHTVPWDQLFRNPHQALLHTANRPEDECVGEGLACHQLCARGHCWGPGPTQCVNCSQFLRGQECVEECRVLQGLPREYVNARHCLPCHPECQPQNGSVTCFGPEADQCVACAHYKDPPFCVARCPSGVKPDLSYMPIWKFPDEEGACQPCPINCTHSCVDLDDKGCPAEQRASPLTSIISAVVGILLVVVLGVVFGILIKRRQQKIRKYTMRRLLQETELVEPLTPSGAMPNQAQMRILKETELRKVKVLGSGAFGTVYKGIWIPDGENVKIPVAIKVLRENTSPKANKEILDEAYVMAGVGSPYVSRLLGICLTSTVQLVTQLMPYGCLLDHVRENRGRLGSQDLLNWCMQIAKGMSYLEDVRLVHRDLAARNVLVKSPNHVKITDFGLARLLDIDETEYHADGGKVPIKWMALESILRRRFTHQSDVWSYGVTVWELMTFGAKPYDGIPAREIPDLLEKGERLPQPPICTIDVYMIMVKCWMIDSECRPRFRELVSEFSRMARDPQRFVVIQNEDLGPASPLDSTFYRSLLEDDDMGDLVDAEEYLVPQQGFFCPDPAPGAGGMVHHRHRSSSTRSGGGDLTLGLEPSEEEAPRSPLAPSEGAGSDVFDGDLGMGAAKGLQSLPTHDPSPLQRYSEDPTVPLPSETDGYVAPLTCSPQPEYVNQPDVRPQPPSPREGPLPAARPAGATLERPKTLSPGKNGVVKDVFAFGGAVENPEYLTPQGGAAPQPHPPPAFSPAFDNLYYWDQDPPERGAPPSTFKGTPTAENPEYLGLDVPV
# [3] = SK-BR-3 cell growth inhibitors, pilot screen, 24 h, human (AID 572;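 active = viability at or below 10% of carrier control in both of two separate runs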;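 note: compound exposure lasted between 18 and 24 h rather than exactly 24 h; 100% = carrier-treated control wells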); conditions: SK-BR-3 viability, CellTiter-Glo luminescence, at 10 µM, stronger effect = lower value
# [4] = HUVEC growth inhibition – cell-based, human, primary screen (AID 575;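 active = viability at or below 30% in both replicate assays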;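 note: 100% = median of untreated cell wells with 0.1% DMSO on each plate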); conditions: HUVEC proliferation, CellTiter-Glo luminescence, 72 h; at 10 µM; stronger effect = lower value
# [5] = growth inhibitors of H69AR lung tumor, primary screen, human, duplicate replicates (AID 580;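 active = viability at or under a set limit in both replicates, limit being median viability minus 3 SD, cut at about 48% in these data, passing the limit was not always enough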;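 note: 100% = mean luminescence of untreated wells and 0% = no signal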); conditions: H69AR lung tumor cells viability, ATP luminescence, 72 h; at 10 µM; stronger effect = lower value
# [6] = reversal of MRP1-mediated doxorubicin resistance, pilot screen, H69AR cells, doxorubicin co-treatment (AID 601;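 active = viability loss from added drug above about 55%, and viability with drug at most 40%, in both replicates, limit read from the data, passing the limit was not always enough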); conditions: CellTiter-Glo, 72 h, at 10 µM; for differential viability (reversal): stronger effect = higher value
# [7] = 384-well plate pilot, post-Golgi transport modulator project, inhibition of yeast transport mutant growth (AID 636; in the data active = inhibition above about 31%); conditions: absorbance 615 nm, about 18 h, stronger effect = higher value
# [8] = growth suppression of yeast trafficking mutant, preliminary HTS, modulators of trafficking downstream of Golgi apparatus project, 1536-format plate, OD 615 nm (AID 637); conditions: yeast transport mutant growth, absorbance 615 nm, 18 h; stronger effect = higher value
# [9] = OD615 S. cerevisiae growth inhibition, permissive medium, pilot counter-assay, permissive growth control for S. cerevisiae lifespan shortening project (AID 705;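 active = growth inhibition above 25% in both replicates, a cutoff set 3 SD above the mean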); conditions: OD615, 24 h, at 10 µM, stronger effect = higher value
# [10] = Restrictive medium S. cerevisiae growth inhibition, OD615, pilot screen of yeast lifespan reduction project, restrictive growth control (AID 706;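 active = growth inhibition above a set limit, 3 SD over mean compound inhibition, in both replicates, cut at about 43% in these data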;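 note: modified DeaD lifespan yeast strain shifted to restrictive glucose medium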); conditions: OD615, 48 h, at 10 µM, stronger effect = higher value
# [11] = viability gain of MRP-1-high H69AR cells under doxorubicin, pilot screen, MRP-1 activator project, CellTiter-Glo, duplicate (AID 807;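 active = viability increase at or above a cutoff of the median across tested compounds plus 3 SD, cut at about 8.5% in these data, passing the limit was not always enough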;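 note: compound pretreatment 18-22 h then 72 h combined with doxorubicin; 0% = doxorubicin alone and 100% = vehicle without doxorubicin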); conditions: H69AR viability with doxorubicin, CellTiter-Glo luminescence; at 10 µM; stronger effect = higher value
# [12] = growth suppression of beta-catenin knockout HCT116, pilot screen, human colon tumor cells (AID 823;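 active = cell viability at or below a set limit in both duplicate runs, the limit being the all-compound median minus 4 SD, cut at about 23% in these data, passing the limit was not always enough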;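 note: 0% = wells killed by 20 µM Hyamine and 100% = untreated DMSO cell wells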); conditions: CellTiter-Glo, 60 h, at 10 µM, stronger effect = lower value
# [13] = growth suppression of PTEN-deleted HCT116, pilot screen, cell-based, HCT116 clonal line, CellTiter-Glo (AID 824;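 active = viability at or below 27.92% in each of two runs, the all-compound median minus 4 SD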;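 note: 0% = 20 µM Hyamine control and 100% = vehicle cell control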); conditions: 60 h, at 10 µM, stronger effect = lower value
# [14] = inhibitors of the yeast RAM network, pilot screen, dse1pr::URA3 reporter, 5-FOA selection (AID 869;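 active = inhibition over a set limit, the all-compound mean plus 3 SD, in both replicate runs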;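 note: 0% = DMSO wells with no growth and 100% = 10 µM 1-NA-PP1 with full growth; RAM network block rescues cells from 5-FOA so hits raise OD615 growth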); conditions: S. cerevisiae dse1pr::URA3 5-FOA growth, OD615, 2 d; at 10 µM; stronger effect = higher value; strain carries analog-sensitive mutant Cbk1 kinase
# [15] = RAM signaling pathway blockade in yeast – S. cerevisiae, Pdr1DBD-CYC8 efflux-inhibited sensitized strain, primary screen (AID 1298;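 active = RAM network inhibition above 8.4% in each of two replicates, 3 SD over the compound average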;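 note: 0% = DMSO untreated cells without growth and 100% = 10 µM 1-NA-PP1 full growth; higher means more yeast growth rescued from 5-FOA killing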); conditions: S. cerevisiae cbk1-as DSE1-URA3 strain, 5-FOA growth OD615, 2 d; at 50 µM; stronger effect = higher value
# [16] = H69AR cells + 2 uM doxorubicin, measured here: viability with 2 uM doxorubicin, stronger effect = lower value
# [17] = H69AR cells, compound alone cytotoxicity
SMILES,viability [1] [%],Her2 level [2],viability [3],viability [4],viability [5],differential viability (reversal) ([6]; H69AR cells + 2 uM doxorubicin),"viability [6, 16] [%]","viability [6, 17] [%]",inhibition [7],inhibition [8],growth inhibition [9],growth inhibition [10],viability increase [11],viability [12],viability [13],inhibition [14],RAM network inhibition [15]
CC1(C)CC(=O)C(C=NCCO)=C(O)C1,100,97.5% (inactive),100% (inactive),113% (inactive),91.2% (inactive),2.35% (inactive),88.9,91.2,-6.08% (inactive),5.83% (inactive),5.08% (inactive),-3.12% (inactive),1.5% (inactive),102% (inactive),101% (inactive),1.19% (inactive),2.26% (inactive)
CCOC(=O)C1CCCN(C(=O)c2cn(C)c(=O)c3cc(OC)c(OC)cc23)C1 (stereo not given),96.5,99.5% (inactive),96.5% (inactive),94.2% (inactive),91% (inactive),-9.49% (inactive),101,91,-3.38% (inactive),4.43% (inactive),-11.5% (inactive),-4.87% (inactive),-3.62% (inactive),97% (inactive),90.7% (inactive),1.17% (inactive),1.13% (inactive)
COc1ccc(C2C(C(C)=O)=C(C)N=c3s/c(=C/c4ccc5c(c4)OCO5)c(=O)n32)cc1 (stereo not given),85,97.5% (inactive),85% (inactive),91.7% (inactive),112% (inactive),17.7% (inactive),94.4,112,-7.81% (inactive),-3.49% (inactive),-11.4% (inactive),-17.4% (inactive),3.84% (inactive),90.1% (inactive),83.9% (inactive),0.93% (inactive),-0.74% (inactive)
CCOCCCNC(=O)Cn1cc2c(n1)CCCCC2,114,104% (inactive),114% (inactive),109% (inactive),103% (inactive),6.04% (inactive),96.8,103,1.03% (inactive),2.67% (inactive),-3.18% (inactive),-3.17% (inactive),-0.62% (inactive),100% (inactive),99.9% (inactive),2.07% (inactive),3.72% (inactive)
COc1ccccc1N(CC(=O)Nc1cccnc1)S(C)(=O)=O,94.5,108% (inactive),94.5% (inactive),89.8% (inactive),89.3% (inactive),1.5% (inactive),87.8,89.3,0.81% (inactive),-3.28% (inactive),-5.2% (inactive),13.5% (inactive),-1.31% (inactive),103% (inactive),97.2% (inactive),2.62% (inactive),3.47% (inactive)
COc1ccc(N(CC(=O)O)S(=O)(=O)c2ccc(OC)c(OC)c2)cc1,112,102% (inactive),112% (inactive),108% (inactive),90.3% (inactive),-3.8% (inactive),94.1,90.3,-3.38% (inactive),1.31% (inactive),-15.1% (inactive),-11.2% (inactive),-1.32% (inactive),105% (inactive),99.1% (inactive),-0.04% (inactive),0.87% (inactive)
CCOC(=O)Cc1nnc(NC(=O)c2ccccc2OCC)s1,100,92.5% (inactive),100% (inactive),103% (inactive),98% (inactive),9.93% (inactive),88.1,98,0% (inactive),-4.26% (inactive),-9.41% (inactive),-14.8% (inactive),-0.28% (inactive),102% (inactive),102% (inactive),1.33% (inactive),3.5% (inactive)
COC1CCCCC1Nc1cccc(SC)c1 (stereo not given),100,112% (inactive),100% (inactive),104% (inactive),88.3% (inactive),10.6% (inactive),77.7,88.3,-3.25% (inactive),-3% (inactive),-1.82% (inactive),-18.4% (inactive),-3.29% (inactive),80.6% (inactive),75.1% (inactive),1.83% (inactive),7.2% (inactive)
O=C(NCc1cccs1)C(Cc1ccccc1)n1cccc1 (stereo not given),114,110% (inactive),114% (inactive),106% (inactive),94.6% (inactive),8.57% (inactive),86,94.6,-1.67% (inactive),-5.67% (inactive),3.97% (inactive),-4.98% (inactive),0.04% (inactive),92.6% (inactive),89.9% (inactive),3.21% (inactive),3.72% (inactive)
COc1ccc(S(=O)(=O)N2CCCC2C(=O)Nc2ccc(O)cc2)cc1 (stereo not given),93.5,106% (inactive),93.5% (inactive),92.6% (inactive),98.4% (inactive),3.97% (inactive),94.4,98.4,0.13% (inactive),-4.92% (inactive),-1.65% (inactive),2.76% (inactive),-0.78% (inactive),108% (inactive),108% (inactive),1.98% (inactive),4.8% (inactive)
O=C1CN(c2nc3ccccc3n3cnnc23)CC(=O)N1CCc1ccccc1,91.5,100% (inactive),91.5% (inactive),104% (inactive),102% (inactive),12% (inactive),90.2,102,-0.38% (inactive),-1.17% (inactive),-6.92% (inactive),-3.06% (inactive),0.25% (inactive),102% (inactive),95.9% (inactive),3.38% (inactive),5.88% (inactive)
CCc1nn(CC(=O)NCCCN2CCc3ccccc3C2)c(=O)c2cc3sccc3n12,86,86.5% (inactive),86% (inactive),89.1% (inactive),77.5% (inactive),-3.23% (inactive),80.8,77.5,-3.46% (inactive),1% (inactive),-2.08% (inactive),-10.3% (inactive),-4.54% (inactive),78.9% (inactive),79.9% (inactive),0.58% (inactive),1.52% (inactive)
COc1ccccc1-c1nnc(SCC(=O)NC2CCCCC2)o1,83,72.5% (inactive),83% (inactive),89.7% (inactive),87.8% (inactive),-0.34% (inactive),88.2,87.8,6.13% (inactive),1.31% (inactive),1.35% (inactive),10.7% (inactive),-3.27% (inactive),94.6% (inactive),94.5% (inactive),-0.42% (inactive),3.73% (inactive)
Cc1ccnc(NC(=O)C2CCC(CNc3c(N4CCCC4)c(=O)c3=O)CC2)c1 (stereo not given),93,93.5% (inactive),93% (inactive),92.2% (inactive),90.2% (inactive),1.23% (inactive),89,90.2,-0.64% (inactive),-3.83% (inactive),-3.06% (inactive),4.16% (inactive),-1.61% (inactive),72.4% (inactive),71.6% (inactive),0.595% (inactive),-0.21% (inactive)
CC1C(=O)C(C)C(c2cccs2)NC1c1cccs1 (stereo not given),83,100% (inactive),83% (inactive),101% (inactive),104% (inactive),3.58% (inactive),100,104,1.73% (inactive),2.42% (inactive),-1.82% (inactive),-0.61% (inactive),0.03% (inactive),87.3% (inactive),91% (inactive),0.78% (inactive),1.45% (inactive)
COc1ccc(CNc2oc(-c3ccccc3)nc2C#N)cc1,88.5,83.5% (inactive),88.5% (inactive),69.7% (inactive),103% (inactive),0.495% (inactive),102,103,4.27% (inactive),-4.92% (inactive),0.305% (inactive),12.3% (inactive),2.09% (inactive),98.8% (inactive),98.6% (inactive),0.335% (inactive),4.07% (inactive)
O=C(NCC1CCCO1)C1CCN(S(=O)(=O)c2cccc3cccnc23)CC1 (stereo not given),102,93.5% (inactive),102% (inactive),112% (inactive),101% (inactive),7.45% (inactive),94,101,-2.53% (inactive),-2.13% (inactive),-2.44% (inactive),12% (inactive),-1.56% (inactive),94.2% (inactive),93.7% (inactive),1.76% (inactive),2.72% (inactive)
CC1CCCCN1CCNC(=O)c1ccc2c(=O)n(CCc3ccccc3)c(=O)[nH]c2c1 (stereo not given),91,72.5% (inactive),91% (inactive),53.6% (inactive),93.5% (inactive),12.7% (inactive),80.8,93.5,-5% (inactive),1.17% (inactive),-23.3% (inactive),-18.5% (inactive),-4.81% (inactive),76.9% (inactive),73.4% (inactive),1.27% (inactive),8.68% (inactive)
Oc1ccc(Cl)cc1-c1cc(-c2ccccc2)n[nH]1,55.5,61% (inactive),55.5% (inactive),7.56% (active),6.37% (active),-7.55% (inactive),13.9,6.37,-0.53% (inactive),100% (active),-1.5% (inactive),-6.9% (inactive),-7.82% (inactive),16% (active),23.1% (active),1.59% (inactive),8.32% (inactive)
CCOC(=O)N1CCC(NC(=O)c2cnn3ccccc23)CC1,112,123% (inactive),112% (inactive),86% (inactive),87.1% (inactive),1.21% (inactive),85.9,87.1,-1.2% (inactive),3.67% (inactive),-12.9% (inactive),-10.7% (inactive),-1.34% (inactive),108% (inactive),99.9% (inactive),0.135% (inactive),2.01% (inactive)
